Molecules are shown by their SMILES. Inconclusive results are not listed. A call without a number means that no potency is given here. Active and inactive are the calls of the source. Calls follow the shape of the dose curve; as a rule, active = well fitted curve in the direction sought with a large enough effect in the repeat runs; inconclusive = weak or mixed curves; inactive = no such curve, though single readings can be large; an effect the other way counts as inactive or inconclusive.

For 32 molecules, Potency results are on record in PubChem BioAssay (Tox21).
Also: nearly all actives have a fitted effect of over 50% in size.
Potency is read from the fitted curve at half-maximal effect.

Sequence of Cytochrome P450 3A4 (Homo sapiens) (P08684 whole entry, looked up): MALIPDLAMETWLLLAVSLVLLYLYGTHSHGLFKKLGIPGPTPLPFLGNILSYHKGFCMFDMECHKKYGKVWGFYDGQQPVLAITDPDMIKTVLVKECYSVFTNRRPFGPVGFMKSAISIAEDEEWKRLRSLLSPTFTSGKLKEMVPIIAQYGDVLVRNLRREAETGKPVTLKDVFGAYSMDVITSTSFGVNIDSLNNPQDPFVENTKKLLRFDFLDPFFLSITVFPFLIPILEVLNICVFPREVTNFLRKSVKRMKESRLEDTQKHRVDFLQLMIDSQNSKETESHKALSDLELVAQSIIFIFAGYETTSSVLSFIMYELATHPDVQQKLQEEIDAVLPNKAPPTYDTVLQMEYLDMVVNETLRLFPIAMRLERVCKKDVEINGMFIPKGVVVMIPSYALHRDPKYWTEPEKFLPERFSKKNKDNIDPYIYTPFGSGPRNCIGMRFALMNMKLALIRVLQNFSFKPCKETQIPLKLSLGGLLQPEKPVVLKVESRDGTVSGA

The target of one assay is Voltage-gated inwardly rectifying potassium channel KCNH2 (Homo sapiens) (UniProt Q12809). Briefly: Human Ether-a-go-go-Related Gene (hERG) channel small molecule antagonists: fluorescence cell-based qHTS assay (AID 1671200). As to conditions: hERG-U2OS cells, FluxOR thallium flux fluorescence; series mostly up to 76.8 µM. The method, boiled down: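 Read-out: thallium influx as a surrogate for potassium, tracked as fluorescence (480 nm ex/540 nm em) every second for 2 min after Stimulus Buffer addition in dye-loaded hERG-U2OS cells.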
Sequence of Voltage-gated inwardly rectifying potassium channel KCNH2 (Homo sapiens) (Q12809 whole entry, looked up): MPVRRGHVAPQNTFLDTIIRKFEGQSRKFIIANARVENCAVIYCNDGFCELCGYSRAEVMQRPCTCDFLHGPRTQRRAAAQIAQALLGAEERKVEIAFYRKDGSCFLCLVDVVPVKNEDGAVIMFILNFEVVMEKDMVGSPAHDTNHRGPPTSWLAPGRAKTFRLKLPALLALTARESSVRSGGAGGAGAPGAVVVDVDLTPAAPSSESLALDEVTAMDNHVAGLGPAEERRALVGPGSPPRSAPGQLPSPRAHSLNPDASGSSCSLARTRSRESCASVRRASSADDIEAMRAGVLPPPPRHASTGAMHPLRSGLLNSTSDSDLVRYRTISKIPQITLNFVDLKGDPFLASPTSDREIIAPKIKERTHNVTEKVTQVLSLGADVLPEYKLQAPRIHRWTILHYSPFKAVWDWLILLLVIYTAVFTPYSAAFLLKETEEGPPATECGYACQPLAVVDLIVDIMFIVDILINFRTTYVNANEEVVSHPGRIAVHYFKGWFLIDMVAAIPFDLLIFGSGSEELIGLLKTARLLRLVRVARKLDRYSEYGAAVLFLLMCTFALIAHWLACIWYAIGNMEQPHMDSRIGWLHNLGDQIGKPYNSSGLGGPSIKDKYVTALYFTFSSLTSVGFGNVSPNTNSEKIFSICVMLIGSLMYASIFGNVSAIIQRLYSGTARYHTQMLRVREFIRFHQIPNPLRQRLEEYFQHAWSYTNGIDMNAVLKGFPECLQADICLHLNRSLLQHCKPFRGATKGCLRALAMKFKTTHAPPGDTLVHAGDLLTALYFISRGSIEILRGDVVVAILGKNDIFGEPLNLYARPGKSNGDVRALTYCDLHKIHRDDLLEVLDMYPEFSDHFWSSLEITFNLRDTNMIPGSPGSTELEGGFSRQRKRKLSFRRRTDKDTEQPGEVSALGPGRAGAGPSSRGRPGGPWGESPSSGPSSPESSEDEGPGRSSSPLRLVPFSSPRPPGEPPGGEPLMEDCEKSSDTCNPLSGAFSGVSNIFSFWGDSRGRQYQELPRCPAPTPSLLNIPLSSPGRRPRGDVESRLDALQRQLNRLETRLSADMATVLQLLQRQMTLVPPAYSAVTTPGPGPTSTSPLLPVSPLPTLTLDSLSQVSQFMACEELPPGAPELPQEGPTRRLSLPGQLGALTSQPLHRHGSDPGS
Background: The hERG channel carries a current that helps repolarise heart muscle cells.
In the case of `COc1cccc(-c2ccc(/C=C\CN3CCCCCC3)cc2Cl)c1`, the Potency is 1.22 µM (active).
Same read-out and setting: to `CCN(CC)c1ccc2c(c1)Oc1cc(N(CC)CC)ccc1C21OC(=O)c2ccccc21` belongs “inactive”; to `C1=CCCC1`, “inactive”.

The target in a further assay is Cytochrome P450 3A4 (Homo sapiens) (UniProt P08684). Briefly: Cytochrome P450 Family 3 Subfamily A Member 4 (CYP3A4) small molecule antagonists: luciferase reporter qHTS assay (AID 1671201). The following applies: P450-Glo CYP3A4 enzyme, luciferin luminescence, 1 h; series mostly up to 115 µM. The method, boiled down:
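Luminescent readout (RLU) proportional to CYP3A4 activity, from luciferin generated off a proluciferin substrate. Enzyme–substrate mix plus compound 10 min at room temp, NADPH regeneration 1 h, detection reagent 20 min.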
With `Nc1ccc(F)c([N+](=O)[O-])c1`, the Potency entry was “inactive”.
Same read-out and setting: with `CC1(C)[C@H](C(=O)OCc2cccc(Oc3ccccc3)c2)[C@@H]1C=C(Cl)Cl` the entry was “inactive”; with `C/C=C/C(=O)C1=C(C)C=CCC1(C)C`, “inactive”; with `C1CCSC1`, “inactive”.
On the same count and under the same terms, to `CCC(C)(C)c1ccc(CC(C)CN2C[C@@H](C)O[C@@H](C)C2)cc1` (stereo not given in full) belongs “inactive”.
Same read-out and setting: to `O=C(c1ccccc1)c1ccc(Cl)cc1` belongs “inactive”; to `NCc1cccc(C2CCN(C(=O)c3ccc(C#Cc4ccccc4F)o3)CC2)c1`, 5.64 µM (active); to `CC(C)(c1ccc(Oc2ccc(N)cc2)cc1)c1ccc(Oc2ccc(N)cc2)cc1`, 2.52 µM (active).
On to `Nc1ccc(Oc2cccc(Oc3ccc(N)cc3)c2)cc1`, for which the Potency was 6.33 µM (active).
In the case of `CCN(CC)c1ccc(C=O)c(O)c1`, the Potency entry is “inactive”.
The same measure, in the same setting: to `Cc1ccc(C=O)cc1` belongs “inactive”; to `CC(=O)CC(N)=O`, “inactive”.
As to `CCOC=C(C(=O)OCC)C(=O)OCC`, the Potency entry is “inactive”.
Still for that read-out and setting: to `O=C1C=CC(=O)N1c1cccc(N2C(=O)C=CC2=O)c1` belongs “inactive”; to `[Cl][Eu]([Cl])[Cl]`, “inactive”; to `O=C(CCN1CCC(c2ccccc2)C1)c1ccc2c(c1)OCCO2` (stereo not given), “inactive”.
Same read-out and setting: to `C/C(=C\c1ccc(C(=O)O)cc1)c1ccc2c(c1)C(C)(C)CCC2(C)C` belongs “inactive”.
On the same count and under the same terms, to `CCCCCCCCc1ccc(Nc2ccc(CCCCCCCC)cc2)cc1` belongs “inactive”; to `c1ccc(C[P+](c2ccccc2)(c2ccccc2)c2ccccc2)cc1`, “inactive”.
Regarding `CCc1cccc(CC)c1`, the Potency entry is “inactive”.
On the same count and under the same terms, to `O=C1OC2(c3ccccc31)c1ccc(O)c(Br)c1Oc1c2ccc(O)c1Br` belongs “inactive”.
On to `CCCCCCCCCCCCCCCCC(C(=O)O)C(O)(CC(=O)O)C(=O)O` (stereo not given), for which the Potency result was “inactive”.
On the same count and under the same terms, with `c1ccc2occc2c1` the entry was “inactive”.
The same measure, in the same setting: with `NC(=O)c1ccccc1Cl` the entry was “inactive”; with `O=S(=O)(c1ccc(OCc2ccccc2)cc1)c1ccccc1O`, “inactive”; with `C=Cc1ccc(O)c(OC)c1`, 20 µM (active).
Still for that read-out and setting: to `CCOc1ccc([N+](=O)[O-])cc1` belongs 72.1 µM (active); to `COc1cccc(-c2ccc(/C=C\CN3CCCCCC3)cc2Cl)c1`, “inactive”.
In the case of `CCN(CC)c1ccc2c(c1)Oc1cc(N(CC)CC)ccc1C21OC(=O)c2ccccc21`, the Potency was 11 µM (active).
On the same count and under the same terms, to `CCCCCCCC/C=C\CCCCCCCC(=O)N(CCO)CCO` belongs 15.8 µM (active).
As for `CCCCCCCCCC[N+](C)(CCCCCCCCCC)CCC[Si](OC)(OC)OC`, the Potency was 28.3 µM (active).
With `C1=CCCC1`, the Potency entry was “inactive”.
